In the library only some 3% were active in any assay of this set; here they are far more common.
ATG4B inhibitor = ATG4B protease inhibitors, primary screen, biochemical, fluorescence, uHTS | Cysteine protease ATG4B (Homo sapiens), Q9Y4P1 | ATG4B cleavage of LC3-PLA2, NBD-HPC fluorescence, 1 h | inhibition, % at 8.33 µM | 0.51% of 340,000 active | AID 504462, 2011; in the data active means inhibition above about 40%
PAFAH1B3 FP inh = PAFAH1B3 enzyme inhibitors, primary screen, biochemical, fluorescence polarization, human. recombinant PAFAH1B3, FP-rhodamine probe. inhibition, % at 3.39 µM. 0.28% of 340,000 active. AID 492972, 2010;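 active means inhibition above the screen-wide average of all tested compounds plus 3 SD, cut at about 25% in these data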;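 further: 0% = enzyme with DMSO only and 100% = wells lacking PAFAH1B3 protein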
Target sequence (Q15102 whole entry, looked up): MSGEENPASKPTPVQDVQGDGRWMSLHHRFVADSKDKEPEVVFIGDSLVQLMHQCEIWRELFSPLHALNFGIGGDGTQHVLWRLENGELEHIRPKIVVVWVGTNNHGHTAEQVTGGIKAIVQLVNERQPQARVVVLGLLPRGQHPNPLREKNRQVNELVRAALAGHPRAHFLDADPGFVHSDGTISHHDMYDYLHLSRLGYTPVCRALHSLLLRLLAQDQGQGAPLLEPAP
DAGLB inhibitor = DAGLB lipase inhibitors, primary screen, biochemical, fluorescence, HTS; HEK293T DAGLB membrane lysate, EnzChek fluorogenic substrate; inhibition, % at 5.17 µM; 0.059% of 340,000 active; AID 504411, 2011; in the data active means inhibition above about 34%;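 further: 0% = enzyme with vehicle and 100% = wells lacking enzyme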
PAFAH2 inh = PAFAH2 enzyme inhibitors, primary screen, biochemical, fluorescence polarization, human. 0.99% of 340,000 active. Platelet-activating factor acetylhydrolase 2, cytoplasmic (Homo sapiens), Q99487. AID 492956, 2010. inhibition, % at 3.39 µM. recombinant PAFAH2, FP-rhodamine activity probe;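 active means inhibition above the mean over all tested compounds plus 3 SD, cut at about 30% in these data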;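 further: inhibitors block probe labeling of enzyme so polarization drops; 0% = enzyme with DMSO and 100% = wells lacking PAFAH2 protein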
pPAFAH inh = pPAFAH enzyme inhibitors, primary screen, biochemical, fluorescence polarization, human; Platelet-activating factor acetylhydrolase (Homo sapiens), Q13093; recombinant pPAFAH, FP-rhodamine probe fluorescence polarization; inhibition, % at 3.39 µM; 1.5% of 330,000 active;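 active means inhibition above the mean inhibition across the screen plus 3 SD, cut at about 25% in these data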;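 further: inhibitors block binding of the rhodamine activity-based probe so polarization drops; 0% = enzyme with DMSO and 100% = wells lacking pPAFAH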
Target sequence (Q13093 whole entry, looked up): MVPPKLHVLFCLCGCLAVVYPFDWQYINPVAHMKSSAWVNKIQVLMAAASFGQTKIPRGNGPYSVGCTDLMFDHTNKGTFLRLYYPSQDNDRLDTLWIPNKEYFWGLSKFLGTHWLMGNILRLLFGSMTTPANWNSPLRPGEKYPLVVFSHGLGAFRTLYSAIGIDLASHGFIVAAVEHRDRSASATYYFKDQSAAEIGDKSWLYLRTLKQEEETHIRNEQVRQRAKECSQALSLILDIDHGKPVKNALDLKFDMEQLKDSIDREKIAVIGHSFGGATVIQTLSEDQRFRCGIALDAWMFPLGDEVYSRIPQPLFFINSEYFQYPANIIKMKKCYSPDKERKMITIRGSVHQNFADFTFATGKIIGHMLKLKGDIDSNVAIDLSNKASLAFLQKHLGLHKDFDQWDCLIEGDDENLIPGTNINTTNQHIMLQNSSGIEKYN
PAFAH1B2 inh = PAFAH1B2 enzyme inhibitors, primary screen, biochemical, fluorescence polarization, human | inhibition, % at 3.39 µM | 1.2% of 340,000 active | AID 492953, 2010 | recombinant PAFAH1B2, FP-rhodamine activity probe | Platelet-activating factor acetylhydrolase IB subunit alpha2 (Homo sapiens), P68402;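 active means inhibition above the mean of all tested compounds plus 3 SD, cut at about 24% in these data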;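 further: 0% = enzyme with DMSO and 100% = wells lacking PAFAH1B2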
pPAFAH FP conf = pPAFAH (PLA2G7) enzyme inhibitors, confirmation, biochemical, fluorescence polarization, human; inhibition, % at 3.39 µM; recombinant pPAFAH, FP-Rh probe fluorescence polarization; shares compounds with pPAFAH inh; 72% of 2,300 active;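 active means mean inhibition of the triplicate above the hit cutoff set for the earlier primary screen, cut at about 25% in these data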;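 further: 0% = enzyme with DMSO and 100% = wells lacking pPAFAH enzyme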
DAGLB inh conf = DAGLB lipase inhibitors, retest, confirmation, biochemical, fluorescence, HEK293T membranes; shares compounds with DAGLB inhibitor; HEK293T DAGLB membrane lysate, EnzChek fluorogenic substrate; inhibition, % at 5.17 µM; 73% of 190 active; AID 504445, 2011;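 active means mean inhibition over triplicate wells above a set limit taken from the primary lipase screen, cut at about 34% in these data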;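 further: 0% = DAGLB with DMSO and 100% = wells lacking DAGLB enzyme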
ATG4B conf = ATG4B protease inhibitors, retest, confirmation, biochemical, fluorescence, single concentration | shares compounds with ATG4B inhibitor | ATG4B protease fluorescent substrate cleavage assay | inhibition, % at 8.33 µM | 92% of 320 active; in the data active means inhibition above about 39%
PLA2 counter = PLA2 enzyme inhibition, counter-screen for ATG4B inhibitor project, biochemical, single concentration, uHTS hits | shares compounds with ATG4B inhibitor | AID 588402, 2011 | 66% of 1,600 active | inhibition, % at 8.33 µM | purified PLA2, NBD-C6-HPC fluorescence, 45 min; in the data active means inhibition above about 50%
An asterisk follows results filed as active; / = no result given.

SMILES	ATG4B inhibitor	PAFAH1B3 FP inh	DAGLB inhibitor	PAFAH2 inh	pPAFAH inh	PAFAH1B2 inh	pPAFAH FP conf	PLA2 counter	others
COc1ccc(CCC(=O)Nc2ccc(C)c(S(=O)(=O)N(C)C)c2)cc1OC	28.7	1.6	-0.4	-2.9	3.2	-6.2	/	/
Oc1c(Br)cc(Br)c(/C=N/n2c(-c3ccccc3)n[nH]c2=S)c1Br	44.1*	0.9	22.8	31.0*	41.6*	9.4	53.4*	8.9	ATG4B conf=51.6*
O=C(O)C1Nc2ccc(Br)cc2C2C=CCC12 (stereo not drawn)	64.4*	39.6*	12.2	79.0*	70.4*	46.6*	61.0*	21.4	ATG4B conf=31.7
CN1CCS/C1=C/C=C1/SC(=S)N(Cc2ccccc2)C1=O	82.0*	10.2	2.9	26.1	35.7*	2.3	26.6*	80.3*
O=C(N/N=C/c1ccc(-c2ccc(S(=O)(=O)Nc3ncccn3)cc2)o1)c1cc2ccccc2cc1O	75.1*	35.2*	22.2	34.2*	78.2*	24.9*	75.7*	16.4	ATG4B conf=37.5
CC(=O)Nc1cc(NC(C)=O)cc(C(=O)OCC(=O)Nc2ccc(S(=O)(=O)NC3=NCCCCC3)cc2)c1	-11.4	7.1	1.1	4.8	5.2	3.0	/	/
Cc1ccc(C2C(/C=C3/SC(=S)NC3=O)=C(c3cccs3)Oc3ccccc32)cc1 (stereo not drawn)	57.0*	8.0	39.5*	21.0	38.5*	5.1	47.5*	54.5*	DAGLB inh conf=44.3*
O=[N+]([O-])c1ccc(Nc2ccccc2)c2nonc12	2.3	14.2	27.2	-2.0	11.1	6.3	/	/
CCOc1ncccc1C(=O)OCC(=O)Nc1cc(C)ccc1C	-6.0	-6.0	-3.5	13.0	23.6	0.7	/	/
Cc1cccc(N2CCN(C(=O)CCC(=O)N3CC(C)Oc4ccc(C)cc43)CC2C)c1 (stereo not drawn)	8.9	-6.7	-1.1	5.4	3.7	6.0	/	/
O=C(O)C1Nc2c(Cl)cc(Cl)cc2C2C=CCC12 (stereo not drawn)	64.9*	22.2	17.3	82.3*	81.1*	36.1*	42.8*	46.4	ATG4B conf=20.6
CC1CN(C(=O)c2cc3cc(F)ccc3[nH]2)CC(C)O1 (stereo not drawn)	-5.2	-1.3	1.4	-3.3	/	2.2	/	/
CCC(C)c1ccccc1NC(=O)COC(=O)c1ccc2[nH]c3c(c2c1)CCCC3 (stereo not drawn)	41.7*	7.7	-6.9	71.2*	38.5*	6.0	29.1*	56.9*
Cc1ccc(C(=O)NCC(=O)Nc2ncccc2C)s1	-4.8	11.8	2.7	-7.6	0.3	0.0	/	/
CC(=O)c1cn(Cc2ccccc2)c(=O)[nH]c1=O	11.4	4.3	-2.4	2.5	5.8	4.8	/	/
COC(=O)N/N=C/c1cn(Cc2ccccc2Cl)c2ccccc12	34.9	16.7	-0.5	2.4	24.2	7.0	/	/
COc1ccc(N(CC(=O)NC2CCCC2)C(=O)c2ccc(C)s2)c(OC)c1	1.6	5.1	0.4	-2.8	3.5	5.2	/	/
Cc1ccccc1CS(=O)(=O)CC(O)CN1CCCC1=O (stereo not drawn)	-7.8	8.2	-2.4	4.5	4.0	1.5	/	/
CCN(CC)c1ccc(N2C(=O)CSC2=S)cc1	66.1*	-14.6	5.2	-15.3	47.7*	-5.1	2.6	63.3*
CCN(CC)c1nc(N)c2c(N)n(-c3ccccc3C)c(=S)c(C#N)c2c1C#N	54.5*	12.5	14.5	43.5*	46.5*	25.4*	30.7*	70.3*
COc1ccc(-c2csc(NC(=O)c3ccccc3NS(=O)(=O)c3ccc(C)cc3)n2)cc1	74.4*	6.0	11.5	35.8*	39.0*	14.6	49.1*	67.7*
COc1cccc(NS(=O)(=O)c2ccc3c(c2)C2C=CCC2C(c2ccc(C(=O)O)cc2)N3)c1 (stereo not drawn)	66.6*	40.2*	11.6	68.1*	61.0*	36.4*	60.5*	42.4	ATG4B conf=62.1*
O=C1NN(c2ccc(F)c(Cl)c2)C(=O)/C1=C\c1cccc(OC(=O)c2cccs2)c1	60.2*	12.2	28.0	34.5*	40.2*	42.5*	40.9*	57.4*
N=C1SC(c2ccccc2)C(=O)N1c1ncc(Cc2ccccc2)s1 (stereo not drawn)	55.5*	3.2	21.8	28.1	39.0*	34.3*	44.2*	23.6
Cc1ccc(SCCNC(=O)/C=C/c2ccc(Cl)cc2)cc1	9.5	9.2	-10.7	-3.2	-1.2	-3.2	/	/
SMILES	ATG4B inhibitor	PAFAH1B3 FP inh	DAGLB inhibitor	PAFAH2 inh	pPAFAH inh	PAFAH1B2 inh	pPAFAH FP conf	PLA2 counter	others
CC(OC(=O)CCc1ccccc1)C(=O)Nc1ccc(Cl)cn1 (stereo not drawn)	0.6	4.2	-5.3	-0.4	0.3	2.8	/	/
O=C(C1CCC(=O)N(C2CCCC2)C1)N1CCN(Cc2cccc(F)c2)CC1 (stereo not drawn)	21.5	10.8	-6.3	-8.1	2.7	-1.9	/	/
COC(CN(C)C(=O)c1cn(C)c2ccc(S(=O)(=O)N(C)C3CCCCC3)cc2c1=O)OC	-3.9	2.8	-2.0	6.0	1.5	1.4	/	/
O=C1NC(=S)S/C1=C\c1ccc(SCc2ccccc2)o1	40.2*	9.0	13.5	21.4	40.1*	70.9*	58.1*	55.6*
CC1=NN(c2ccccc2)C(=O)/C1=C/c1c(O)n(-c2ccc(F)c(Cl)c2)[nH]c1=O	55.0*	/	/	/	74.7*	/	47.0*	64.3*
Cc1ccc(NC(=O)CN2CCN(S(=O)(=O)c3ccc4c(c3)OCCO4)CC2)c(C)c1	/	/	-2.7	/	/	/	/	/
NC(=O)C1CCCN(C(=O)c2ccc(Cl)c(S(=O)(=O)N3CCc4ccccc43)c2)C1 (stereo not drawn)	-0.3	0.9	0.4	0.8	/	-1.0	/	/
